# Source: PubChem BioAssay (NCI)
# About 83,000 compounds went through this panel and 20% of them were active in at least one assay; those are over-represented in the sample as a whole.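 Percent growth is the endpoint: 0 to 100 indicates growth inhibition (40 means 60% inhibition), 0 means no net growth, and negative values indicate cell death.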 Values without a mark were called inactive. Calls of active or inactive are those of the source. How the source made its calls: active means growth percent below 10; inactive means the rest.
# Tests used:
# Assay in all cases: NCI-60 one-dose screen, 48 h (100 = growth as untreated, 0 = no growth, -100 = all killed)
# Settings in all cases: 10 µM unless noted
# HCT-15 colon = system: HCT-15 colon
# HT29 colon = system: HT29 colon
# SNB-75 CNS = system: SNB-75 CNS
# SNB-19 CNS = system: SNB-19 CNS
# U251 CNS = system: U251 CNS
# PC-3 prostate = system: PC-3 prostate
# SK-MEL-5 melanoma = system: SK-MEL-5 melanoma
# UACC-62 melanoma = system: UACC-62 melanoma
# LOX IMVI melanoma = system: LOX IMVI melanoma
# SK-MEL-28 melanoma = system: SK-MEL-28 melanoma
Structure (SMILES),growth (HCT-15 colon),growth (HT29 colon),growth (SNB-75 CNS),growth (SNB-19 CNS),growth (U251 CNS),growth (PC-3 prostate),growth (SK-MEL-5 melanoma),growth (UACC-62 melanoma),growth (LOX IMVI melanoma),growth (SK-MEL-28 melanoma)
CC(C)Sc1nc(Cl)c(C#N)c(-c2ccc(F)cc2)n1,87.4%,103%,97.3%,113%,92.9%,106%,100%,102%,70.2%,119%
Clc1ccc2nc(CI)c(CI)nc2c1,27.1%,100%,96.6%,97.1%,71.7%,84.8%,75%,81.9%,14.9%,113%
COc1ccc(NS(=O)(=O)N2CCCCC2)cc1,115%,102%,115%,96.4%,111%,91.8%,97.1%,82.5%,100%,123%
COc1ccc(C2=NN(C=O)C(c3cccc(Nc4ccnc5cc(Cl)ccc45)c3)C2)cc1 (stereo not given),16.6%,4.88% (active),8.36% (active),40%,19.6%,22.8%,-21.5% (active),32.3%,25%,50.6%
CCOC(=O)c1sc(NC(=O)COc2ccc(/C=C3\CCc4cc(OC)ccc4C3=O)cc2)nc1C,102%,85.8%,105%,96.1%,91.2%,79.5%,96.6%,95.2%,-88.1% (active),118%
COc1cccc(/C=N\NC(=O)c2ccncc2)c1O,23.9%,67.6%,57.1%,52.6%,31.6%,47.1%,58.8%,41.2%,15.2%,69.6%
CCOC(=O)Nc1ccc2c3c(cccc13)-c1ccccc1-2,25.2%,5.04% (active),6.18% (active),45.1%,34.5%,49.8%,33.6%,30.5%,30.5%,46%
CC[C@@H](C)/C=C(C)/C=C/C(O)=C1\C(=O)N[C@@H](Cc2ccc(OC(=O)[C@@](OC)(c3ccccc3)C(F)(F)F)cc2)C1=O,102%,114%,101%,96.6%,83.9%,37.3%,110%,98.9%,50.3%,103%
NC(=O)NC1(C(=O)O)CCCC1,99.9%,108%,100%,113%,99.9%,100%,111%,115%,103%,122%
CCOC(=O)/C=C1/SC(=Nc2ccc(C#N)cc2)N(Cc2ccco2)C1=O,-4.1% (active),35%,83.3%,67.1%,59.8%,20.2%,62.5%,35.5%,-73.2% (active),38.5%
COc1cccc(N2CCN(CC(=O)N3CCN(c4nnc(-c5ccc(Cl)cc5)c(-c5ccc(Cl)cc5)n4)CC3)CC2)c1,49.5%,51%,76.3%,77.1%,65.7%,15.8%,48.4%,70.4%,65%,88.7%
C=C1CCC2C(C)(COC(=O)CC)C(OC(=O)CC)CCC2(C)C1C/C=C1/C(=O)OCC1OC(=O)CC (stereo not given),0.0652% (active),-73.2% (active),-3.12% (active),62%,-72.3% (active),27.7%,16.8%,0.659% (active),-99.1% (active),-36.1% (active)
O=C1OC2(c3ccccc31)c1ccccc1-c1ccccc12,71.4%,74.6%,61.2%,83%,63.6%,74.4%,78.9%,57.4%,77.6%,74.5%
CCN(Cc1cccc(S(=O)(=O)[O-])c1)c1ccc(C(=C2C=CC(=[N+](CC)Cc3cccc(S(=O)(=O)O)c3)C=C2)c2ccccc2S(=O)(=O)O)cc1,103%,103%,87.9%,106%,99.2%,93.7%,97.4%,101%,96%,109%
COc1cnc2c(c1)C(=O)c1c-2n(CCCN2CCC(O)CC2)c(=O)c2cc(F)ccc12,7.5% (active),-20.6% (active),-16.9% (active),14%,-28.4% (active),3.1% (active),-98.9% (active),-40.8% (active),-70.3% (active),13.2%
CCSCC1CC(O)(c2ccccc2)C(c2ccccc2)C(c2ccc(Cl)cc2)O1 (stereo not given),7.75% (active),13.5%,59.4%,28.5%,5.12% (active),4.66% (active),-94.8% (active),0.0955% (active),-85.2% (active),-18.7% (active)
CN1CCN(c2nc3scc(-c4ccccc4)c3c(=O)[nH]2)CC1,104%,96.7%,88.4%,96.5%,99.4%,92.9%,96.7%,94.2%,95.9%,104%
Cc1cc2c(cc1C)[n+](Cc1ccc3ccccc3c1)cn2Cc1ccc2ccccc2c1,-77.4% (active),-83.3% (active),-73.6% (active),-77.2% (active),-91.6% (active),-84% (active),-99.2% (active),-80.5% (active),-86.7% (active),-91.9% (active)
CN(C)CCC(=O)Nc1ccc(-n2cc(-c3cccc(NC(=S)Nc4cccc(-c5cn(-c6ccc(NC(=O)CCN(C)C)cc6)nn5)c4)c3)nn2)cc1,92.5%,28.4%,119%,106%,70.9%,89%,97.2%,114%,19.3%,133%
COc1ccc(C(=O)COc2cccc(/C=C3\CSc4ccc(Cl)cc4C3=O)c2)cc1,70.4%,72.2%,99.3%,91.3%,71.1%,61.9%,67.2%,71.8%,33.1%,114%
O=C1NC(=O)/C(=C/c2ccc(Cl)cc2Cl)N1,103%,121%,83.7%,107%,102%,96.5%,108%,102%,97.3%,109%
Cc1onc(-c2ccccc2Cl)c1C(=O)N[C@@H]1C(=O)N2[C@@H]1SC(C)(C)[C@@H]2C(=O)O,106%,105%,103%,105%,98.4%,98.3%,101%,99.5%,99.9%,117%
CC[N+](CCCCCCCCCC[N+](CC)(c1ccccn1)c1ccccn1)(c1ccccn1)c1ccccn1,58.6%,-34% (active),6.81% (active),13.3%,6.56% (active),2.94% (active),-72.4% (active),0.363% (active),-54.4% (active),15.1%
COP(=O)(OC)C(c1ccccc1)(c1ccccc1)c1ccccc1,107%,91.4%,108%,99.9%,87.7%,75.2%,89.5%,70.9%,84.2%,109%
COC(=O)[C@H](Cc1cn(C)cn1)NC(=O)[C@H](C)NC(=O)Nc1cc(C(F)(F)F)cc(C(F)(F)F)c1,37.7% [100 µM],-67.5% [100 µM] (active),-78.3% [100 µM] (active),-82.5% [100 µM] (active),-93.8% [100 µM] (active),-83.7% [100 µM] (active),-95.4% [100 µM] (active),-93% [100 µM] (active),-81% [100 µM] (active),-94.4% [100 µM] (active)
[N-]=[N+]=NCc1cccc(/C(O)=C/C(=O)C(=O)O)c1,113%,83.9%,73.6%,101%,103%,97.3%,106%,92.4%,92.6%,82.1%
CCCCCCC(CC#N)(CCC)CCCC (stereo not given),108%,111%,88.7%,100%,104%,92.2%,105%,101%,89.8%,104%
